Over roughly 33,000 sequences, “E-score (-0.5 to 0.5)” has its median near -0.017; the highest 2% begin near 0.3. For the sample, the highest values were picked, then their nearest neighbours and some sequences at random.
What follows are sequences tested against T1, Sut1 (UniProt P53032) (assay: PBM E-score (8-mer binding enrichment) (E-score (-0.5 to 0.5)); higher = stronger / more preferred TF binding). Conditions: protein concentration: 200 nM; construct: GST-full length.
T1 sequence: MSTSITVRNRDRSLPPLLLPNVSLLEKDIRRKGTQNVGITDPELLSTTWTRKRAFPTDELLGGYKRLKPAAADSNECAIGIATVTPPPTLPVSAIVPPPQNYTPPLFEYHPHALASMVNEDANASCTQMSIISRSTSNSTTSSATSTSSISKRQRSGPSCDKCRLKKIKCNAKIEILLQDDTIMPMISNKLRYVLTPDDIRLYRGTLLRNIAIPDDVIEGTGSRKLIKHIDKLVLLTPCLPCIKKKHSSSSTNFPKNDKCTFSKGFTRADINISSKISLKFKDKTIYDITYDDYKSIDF
Method: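 Universal 'all 10-mer' protein binding microarrays (Agilent AMADID 015681) probed with GST-tagged S. cerevisiae TFs (full-length or DBD) made by in vitro transcription/translation (PURExpress), about 100-200 nM. Bound TF was detected with fluorescent anti-GST. Each ungapped 8-mer (which stands for itself and its reverse complement) is scored by the PBM enrichment score (E-score), a modified Wilcoxon-Mann-Whitney statistic from -0.5 to +0.5, computed with the Universal PBM Analysis Suite. Scale: above 0.35 generally sequence-specific binding.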
ACTTATAC was tested, and the “PBM E-score” value was 0.264. With ATACGAGG the “PBM E-score” value was -0.165. With AAACGGAA the “PBM E-score” value was 0.331. In the case of GCAACTAC, the “PBM E-score” value was 0.0638. For AGCCCATA, the “PBM E-score” value was -0.137. For AAGGGGGA, the “PBM E-score” value was -0.0309. For ACTGAGAC, the “PBM E-score” value was 0.00875. In the case of AACTAATA, the “PBM E-score” value was 0.324. For AGGAAAGG, the “PBM E-score” value was -0.294. For CGAGCCCG, the “PBM E-score” value was -0.187. With GTCCGAAC the “PBM E-score” value was 0.397. With ACTACAAG the “PBM E-score” value was 0.0409. AGCAGAAA was tested, and the “PBM E-score” value was 0.175. With GGACCGTA the “PBM E-score” value was -0.172. With GAGGATCA the “PBM E-score” value was -0.09. For GCCCGAAC, the “PBM E-score” value was -0.00475. With ATTGACCG the “PBM E-score” value was 0.0305. AGCATATA was tested, and the “PBM E-score” value was 0.102. With AGGTCCGC the “PBM E-score” value was 0.286. For CAGTCGGA, the “PBM E-score” value was 0.204. In the case of CAGAGTCA, the “PBM E-score” value was -0.379. For GGGCTACC, the “PBM E-score” value was -0.227. For ATCCTAAG, the “PBM E-score” value was -0.175. For CTGTGCAC, the “PBM E-score” value was -0.277. With GAACAGAC the “PBM E-score” value was 0.0707. In the case of CGGAGACG, the “PBM E-score” value was 0.204. In the case of AAATTTTA, the “PBM E-score” value was 0.125. In the case of CACAAACG, the “PBM E-score” value was 0.127. CGCCGGAG was tested, and the “PBM E-score” value was 0.391. With CAGCTTGG the “PBM E-score” value was 0.0282. TGACTTAA was tested, and the “PBM E-score” value was 0.153. GACGGAGC was tested, and the “PBM E-score” value was 0.231. In the case of GCTTAAGA, the “PBM E-score” value was 0.00411. AAAATTTT was tested, and the “PBM E-score” value was 0.236. For AATAATTC, the “PBM E-score” value was 0.268. AGCTCCTA was tested, and the “PBM E-score” value was -0.173. In the case of CGACCTGA, the “PBM E-score” value was -0.184. In the case of CCGTTCTC, the “PBM E-score” value was 0.0465. For CTCCGGAC, the “PBM E-score” value was 0.473. In the case of ATCCCAGC, the “PBM E-score” value was -0.107. GCCGTGTA was tested, and the “PBM E-score” value was -0.196. For AGGCCCAC, the “PBM E-score” value was -0.387. For TCATCGAA, the “PBM E-score” value was 0.0449. GGGAGCTA was tested, and the “PBM E-score” value was -0.176. For GAAACTCC, the “PBM E-score” value was 0.345. In the case of GCTCCGAA, the “PBM E-score” value was 0.439. With ACTTCGGG the “PBM E-score” value was 0.0676. For CCTTTAGC, the “PBM E-score” value was -0.0413. CGCCGCGA was tested, and the “PBM E-score” value was 0.0357. For CAGTTTGG, the “PBM E-score” value was -0.198. With ATTGTCCA the “PBM E-score” value was -0.0211. GACTTCGC was tested, and the “PBM E-score” value was 0.0243. With GACTCGCA the “PBM E-score” value was -0.0641. With CACCGGTA the “PBM E-score” value was -0.12. For ATCCGCAG, the “PBM E-score” value was 0.0529. In the case of ACTAAGTC, the “PBM E-score” value was 0.0911. In the case of CTCTCGGA, the “PBM E-score” value was 0.32. In the case of ATCGGTAG, the “PBM E-score” value was 0.0989. AGACGGAT was tested, and the “PBM E-score” value was 0.0639. With CCTATAAA the “PBM E-score” value was -0.0583. AGGTCTAA was tested, and the “PBM E-score” value was -0.0642. In the case of TATCCGGA, the “PBM E-score” value was 0.39. With CATCTAAA the “PBM E-score” value was 0.0229. AGTTAAAG was tested, and the “PBM E-score” value was 0.0654. AAATTAAT was tested, and the “PBM E-score” value was 0.292. With ATTATTTA the “PBM E-score” value was 0.347. For CGGAGCAA, the “PBM E-score” value was 0.311. GTCTCGGA was tested, and the “PBM E-score” value was 0.316. For TCAACGGA, the “PBM E-score” value was 0.246. With ACTCGGAG the “PBM E-score” value was 0.399. In the case of AAATCCGT, the “PBM E-score” value was 0.149. With GGTTAACA the “PBM E-score” value was 0.0261. CGCATTCC was tested, and the “PBM E-score” value was -0.284. With TGCCGGAA the “PBM E-score” value was 0.188. For ATCCGGTA, the “PBM E-score” value was 0.135. For ACACTGGT, the “PBM E-score” value was -0.102. For GACCGGGC, the “PBM E-score” value was -0.0226. CACCCCTC was tested, and the “PBM E-score” value was -0.352. CAGAAGGG was tested, and the “PBM E-score” value was -0.238. In the case of CTCGGACC, the “PBM E-score” value was 0.368. In the case of CGTCAAGA, the “PBM E-score” value was -0.239. For TACTTATA, the “PBM E-score” value was 0.151. GAATTTAC was tested, and the “PBM E-score” value was 0.0497. In the case of GCGCAAGC, the “PBM E-score” value was -0.234. In the case of ACAGTCTC, the “PBM E-score” value was -0.112. With CGTAGCCC the “PBM E-score” value was -0.274. For GCGCCAGA, the “PBM E-score” value was -0.088. GGGATACA was tested, and the “PBM E-score” value was -0.064. For ATAAGTTC, the “PBM E-score” value was 0.261. CAGGTCCG was tested, and the “PBM E-score” value was 0.438. In the case of AAGTCTGA, the “PBM E-score” value was -0.193. With GTACGTCA the “PBM E-score” value was -0.0804. With CTCGCCTA the “PBM E-score” value was -0.0978. ACAGGAGA was tested, and the “PBM E-score” value was -0.137. With CCTCGGCG the “PBM E-score” value was -0.0382. In the case of GGACCGGA, the “PBM E-score” value was 0.34. For ACAACGGG, the “PBM E-score” value was 0.0387. For ATACGGTG, the “PBM E-score” value was 0.0347. GTTGCGCA was tested, and the “PBM E-score” value was -0.226. For CCGAAAAC, the “PBM E-score” value was 0.164. CGCGACAC was tested, and the “PBM E-score” value was 0.0583. With TCCGTTAA the “PBM E-score” value was 0.326. With AAAATATA the “PBM E-score” value was 0.267. With ATCACCTA the “PBM E-score” value was -0.13. In the case of CCACACGG, the “PBM E-score” value was -0.0635. With AGGACTCC the “PBM E-score” value was 0.129. AAATATTT was tested, and the “PBM E-score” value was 0.31. With CGTCGGAC the “PBM E-score” value was 0.247. In the case of ATTCCCTC, the “PBM E-score” value was -0.233. For CCGGACTA, the “PBM E-score” value was 0.48. In the case of AACTAGAG, the “PBM E-score” value was 0.0891. CTTACTCC was tested, and the “PBM E-score” value was 0.365. For CAAATCGG, the “PBM E-score” value was 0.0756. With ATACAGTG the “PBM E-score” value was 0.0667. For CATAAAAA, the “PBM E-score” value was 0.161. For CCTCGGAG, the “PBM E-score” value was 0.446. In the case of AAAAAACA, the “PBM E-score” value was 0.313. For CCCGTTAA, the “PBM E-score” value was -0.176. With AATTTCCG the “PBM E-score” value was 0.257. With CTCCGCTA the “PBM E-score” value was 0.301. For ATCCGCAA, the “PBM E-score” value was -0.0823. For AAGCATAC, the “PBM E-score” value was 0.164. For AGCCTTTG, the “PBM E-score” value was -0.165. In the case of CTTTCCGA, the “PBM E-score” value was 0.226. With CGATCGGA the “PBM E-score” value was 0.246. With TAACGGAA the “PBM E-score” value was 0.309. For AGTCCCAG, the “PBM E-score” value was -0.199. With GCTTTTTA the “PBM E-score” value was 0.161. With ATTGTCCG the “PBM E-score” value was 0.359. ATAAAGAA was tested, and the “PBM E-score” value was 0.19. In the case of CTAACCTA, the “PBM E-score” value was 0.0178. For ACCCCGGA, the “PBM E-score” value was 0.426. For CGACGCTA, the “PBM E-score” value was -0.089. In the case of ACTCCTAG, the “PBM E-score” value was -0.0737. GGCTAATA was tested, and the “PBM E-score” value was 0.17. For CTATCGGA, the “PBM E-score” value was 0.337. With CGGAAATA the “PBM E-score” value was 0.337. With CAGGTCCA the “PBM E-score” value was -0.231. AAATAAAA was tested, and the “PBM E-score” value was 0.234. For TCCCTAGA, the “PBM E-score” value was -0.00999. For GTCGGACA, the “PBM E-score” value was 0.271. For TGAATACA, the “PBM E-score” value was 0.241. CCAAGAAA was tested, and the “PBM E-score” value was 0.241. GGCGTTGA was tested, and the “PBM E-score” value was -0.134. CGTCCGAA was tested, and the “PBM E-score” value was 0.125. In the case of AGTGGATG, the “PBM E-score” value was -0.0759. For TACTCTCA, the “PBM E-score” value was 0.0648. ACTTAAAA was tested, and the “PBM E-score” value was 0.307. In the case of ATTAAGAC, the “PBM E-score” value was 0.123. With CGGAGATC the “PBM E-score” value was 0.445. For GCTATATA, the “PBM E-score” value was 0.118. AATCGGAA was tested, and the “PBM E-score” value was 0.38. For CTTAGTCC, the “PBM E-score” value was 0.113. With GCAACTCC the “PBM E-score” value was 0.299. ATCGGATA was tested, and the “PBM E-score” value was 0.288. In the case of GGGACCTA, the “PBM E-score” value was 0.0551. TATTCCGA was tested, and the “PBM E-score” value was 0.321. For GGTAATAA, the “PBM E-score” value was 0.188. With AGAGAGTA the “PBM E-score” value was -0.0447. For GAATGTCC, the “PBM E-score” value was 0.282. For GATCGGAA, the “PBM E-score” value was 0.159. With TACTAAAA the “PBM E-score” value was 0.207. For GCCCATGA, the “PBM E-score” value was -0.222. For AACTTACT, the “PBM E-score” value was 0.0273. In the case of AGTTCGGC, the “PBM E-score” value was 0.126. CCGATAAG was tested, and the “PBM E-score” value was 0.111. For CATTGATA, the “PBM E-score” value was 0.139. For AGAGTGGA, the “PBM E-score” value was -0.0219. In the case of ATGTCCCG, the “PBM E-score” value was 0.0332. In the case of AGTAATAT, the “PBM E-score” value was 0.312. In the case of CGGACTAA, the “PBM E-score” value was 0.454. With AGGAGCTA the “PBM E-score” value was -0.155.

From the supplement of paper PMC3334620
